# Experimental data taken from PubChem BioAssay AID588342 (National Center for Advancing Translational Sciences (NCATS), 2011).
# In all, about 360,000 compounds went through this assay and about 25,000 (6.9%) were called active. Not shown: some 9% with an inconclusive outcome. The full list was thinned out, with actives kept by preference. Values without a mark were called inactive. The call rests on the fitted dose curve; in most records, active means well fitted inhibition curve with a large enough effect; inconclusive means small, poorly fitted or top-dose-only effect; inactive means flat fitted curve, though single readings scatter.
# Target: Luciferin 4-monooxygenase (Photinus pyralis) (UniProt P08659)
# Sequence (P08659 whole entry, looked up): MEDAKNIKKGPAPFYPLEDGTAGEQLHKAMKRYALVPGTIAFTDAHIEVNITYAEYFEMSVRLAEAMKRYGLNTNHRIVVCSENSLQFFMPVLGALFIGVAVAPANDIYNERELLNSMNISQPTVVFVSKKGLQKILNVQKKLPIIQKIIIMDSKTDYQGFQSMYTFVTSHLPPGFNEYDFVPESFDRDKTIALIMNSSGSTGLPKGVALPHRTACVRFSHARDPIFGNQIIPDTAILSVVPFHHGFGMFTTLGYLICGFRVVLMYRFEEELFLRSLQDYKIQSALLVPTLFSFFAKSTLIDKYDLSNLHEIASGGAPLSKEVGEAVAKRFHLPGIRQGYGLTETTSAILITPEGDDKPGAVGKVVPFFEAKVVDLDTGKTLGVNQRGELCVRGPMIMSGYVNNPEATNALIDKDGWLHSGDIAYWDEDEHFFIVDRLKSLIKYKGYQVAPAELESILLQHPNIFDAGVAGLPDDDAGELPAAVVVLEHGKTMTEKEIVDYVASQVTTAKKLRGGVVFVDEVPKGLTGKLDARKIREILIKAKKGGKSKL
# Assay: qHTS profiling assay for firefly luciferase inhibitor/activator using purifed enzyme and Km concentrations of substrates (counterscreen for miR-21 project); further: nearly all actives have a fitted effect of over 55% in size;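 on activity change, negative = inhibition: plate controls were vehicle for no effect and reference inhibitor for full effect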
# Details: purified FLuc, luminescence inhibition; series mostly up to 57.5 µM; activity change, negative = inhibition: at the top concentration
# Source text: MLPCN Grant: 1 R21 NS059478-01 (miR-21 grant) Assay Provider: NCGC NCGC Assay Overview: Firefly (Photinus pyralis) luciferase is one of the most commonly used transcriptional reporters for a number of reasons. It is considered one of the more dynamically responsive reporters -that is, responsive to changes in reporter transcription - as it requires no post-translational modifications and is enzymatically active directly after protein synthesis (Wood, 1998). Additionally, the half-life of the luciferase protein is short relative to other reporter-gene products (Wood, 1995). Whereas reporters with long half-lives potentially allow for increased signal due to accumulation of reporter-gene product, once accumulated in the cell, dynamic changes in reporter-gene expression may be difficult to detect(Fan and Wood, 2007; Almond et al., 2004). It has been shown that wild-type P. pyralis luciferase has a half-life of approximately […] hours in mammalian cells (Thompson et al., 1991). Firefly luciferase reporter-gene assays are also generally considered one of the most sensitive assay types (Wood, 1995; Wood, 1998). Although light produced in a bioluminescence reaction is of lower intensity than that produced during fluorescence emission, this is offset by little to no background light inherent to luminescent assays. Thus the luciferase reporter can be expressed at much lower levels than fluorescent proteins while still providing robust signal. # However, it was initially observed, in 1991, by Thompson et al., that compounds that resemble the substrates of firefly luciferase (FLuc) can act as competitive inhibitors of the enzyme, and that these compounds, upon interaction with luciferase in the cell, can actually stabilize the protein and increase its half-life. Accumulated intracellular FLuc protein can be measured as an increase in luminescence signal, upon addition of detection reagents (which contain high concentrations of FLuc substrates) commonly used in high-throughput screening. In cell-based reporter gene assays that use FLuc as the reporter gene to quantitate the potential influence of a given compound against the target biology, this apparent increase in luminescence can mistakenly be interpreted as identification of a compound that is active against the target of interest. This is the case for the miR-21 FLuc reporter gene assay used to identify inhibitors of the miR-21 pathway (PubChem AID 2289) - compounds of interest will inhibit miR-21 biogenesis/expression or activity, and are identified by causing an increase in luminescence, due to increased FLuc translation. However, FLuc inhibitory compounds that stabilize the FLuc protein will give an identical read-out, making it difficult to distinguish compounds that are active against the target from those active against FLuc. Previous profiling work to determine the prevalence of compounds that affect FLuc enzymatic activity (PubChem AID 411) identified that ~3% of the MLSMR library (then at ~72K) inhibited FLuc. […] Since the MLSMR had grown to ~350K compounds, and since it was expected that a significant percentage of compounds found active in the miR-21 FLuc assay would be FLuc inhibitors, the library was screened for activity against FLuc using a biochemical assay of purified FLuc and KM concentrations of FLuc substrates (D-luciferin and ATP).
# NCGC Assay Protocol Summary: Reagents: 50mM Tris acetate, pH 7.5; 10mM Mg acetate; 10uM D-luciferin (Sigma #L9504); 10uM ATP; 0.01% Tween-20; 0.05% BSA; 10nM P. pyralis luciferase (Sigma #L9506) Control compounds used were two known firefly luciferase inhibitors (compounds (2) and (5) in Auld et al., 2010), and DMSO. […]
Structure (SMILES),"activity change, negative = inhibition [%]",Potency
CCOc1ccc(C(=O)NCC(=O)N2CCN(c3ccc(C(F)(F)F)cn3)CC2)cc1,6.42,
Cc1ccc(CCNC(=O)C2CCN(c3nnc(-n4cccc4CNc4ccc(C)cc4)s3)CC2)cc1,-8.47,
O=C(Nc1ccc2c(c1)CCC2)c1cccc(S(=O)(=O)Nc2ccccc2Cl)c1,,21.3 µM (active)
O=C(Nc1nncs1)c1cccc(S(=O)(=O)N2CCCCC2)c1,-1.04,
CN(Cc1ccccc1)CC(O)COc1ccc(CNCc2cc3ccccc3s2)cc1 (configuration not stated),-0.152,
CC(C)Oc1ccc(CNC(=O)C2CCN(c3nc4ccccc4n(C)c3=O)CC2)cc1,1.52,
COCCNC(=O)Nc1ccc2nc(-c3ccco3)c(-c3ccco3)nc2c1,,21.3 µM (active)
COc1ccc(-c2nc3ccccc3o2)cc1NC(=O)c1cc([N+](=O)[O-])ccc1N1CCOCC1,3.15,
CCN(CC)S(=O)(=O)c1ccc(N2CCOCC2)c(NC(=O)C2CSC3(C)CCC(=O)N23)c1 (configuration not stated),-0.501,
COc1ccc(C(=O)OCC(=O)Nc2ccc3[nH]c(=O)[nH]c3c2)c(OC)c1OC,0.847,
O=C(CC1CCCCC1)NCc1ccccc1,-18.6,
COC(=O)CCC(=O)N1CCCC(CO)(Cc2ccccc2)C1 (configuration not stated),,15.1 µM (active)
Cc1cc2ccccc2n1CCC(=O)O,0.677,
O=C(Nc1cccc([N+](=O)[O-])c1)Nn1cnnc1,2.4,
O=c1[nH]c2cccnc2n1-c1ccc([N+](=O)[O-])cc1,-0.226,
Cc1ccc(NC(=O)CN2CCc3ccccc3C2)cc1C,-21.8,
Cc1cc(C(F)(F)F)n2ncc(-c3ccccc3)c2n1,2.87,
COc1cccc(/C=N\NC(=O)C2=NNC(=O)C2C)c1O (configuration not stated),,6.01 µM (active)
CN(Cc1ccccc1)c1ncnc2onc(-c3ccc(F)cc3)c12,-17.8,
Clc1ccc(N/N=C/c2cccs2)nn1,-5.8,
CCOC(=O)c1sc(NC(=O)c2sc(C)nc2C)nc1C,,6.01 µM (active)
CC(NC(=S)Nc1ccc(OC(F)F)cc1)c1ccc(F)cc1 (configuration not stated),1.73,
Cc1ccc(C(=O)NNC(=O)c2ccncc2)cc1S(=O)(=O)N1CCCCC1,-0.932,
CC(OC(=O)CN1C(=O)c2ccccc2C1=O)C(=O)c1ccccc1 (configuration not stated),0.618,
COc1ccc(OC(C)C(=O)NCCc2nc3ccccc3[nH]2)cc1 (configuration not stated),-0.594,
Cc1cc(C)cc(NS(=O)(=O)c2cc3c(cc2C)NC(=O)CO3)c1,-0.815,

Structure (SMILES),"activity change, negative = inhibition [%]",Potency
CC(OC(=O)c1ccccc1NCCO)C(=O)Nc1ccnn1C(C)C (configuration not stated),4.05,
O=c1oc2ccccc2cc1-c1csc(Nc2ccc(O)cc2)n1,,5.36 µM (active)
COc1ccc(OC)c(CN2CCN(C(=O)CNC(=O)c3cc(C)cc(C)c3)CC2)c1,0.562,
O=C(/C=C/c1ccc2c(c1)OCCO2)c1ccc(O)cc1,,1.35 µM (active)
CCOC(=O)c1cn(CC)c2cc(F)c(F)cc2c1=O,5.04,
Cc1csc2nc(COC(=O)c3ccccc3NC(=O)c3ccccc3Cl)cc(=O)n12,-0.468,
Cc1cccc(NC(=O)/C=C/c2ccc3c(c2)OCO3)n1,,0.849 µM (active)
c1ccc(NCc2cccc3ccccc23)nc1,-16.5,
Cn1c(=O)c2c(-c3ccccc3Br)n(Cc3ccccc3)cc2n(C)c1=O,0.343,
O=C(c1ccc2c(c1)N(Cc1ccccc1)C(=O)c1ccccc1S2(=O)=O)N1CCC(Cc2ccccc2)CC1,2.38,
COCCNC(=S)c1ccc(OC)cc1,-8.55,
O=C1NC(Nc2nc3ccccc3s2)(C(F)(F)F)C(=O)N1C1CCCCC1 (configuration not stated),0.553,
O=C(OCC#CCSc1nnc(-c2ccncc2)o1)c1sc2ccccc2c1Cl,-11.9,
O=C(Nc1ccc(OC(F)(F)F)cc1)c1cc2c(=O)n3ccccc3nc2s1,1.26,
COc1cccc(CNC(=O)c2ccc3c(c2)N(Cc2ccc(C(F)(F)F)cc2)C(=O)c2ccccc2S3)c1OC,-4.21,
CCc1cc2c(cc3c(=O)n(CC(=O)N4CCN(c5cc(Cl)ccc5C)CC4)ncn32)s1,-1.68,
O=S(=O)(NC1CC1)c1ccc(F)c(F)c1,-2.04,
COc1ccc(CC(=O)N/N=C/c2cc([N+](=O)[O-])cc(Br)c2O)cc1,4.36,
Cc1cc(-c2ccccc2)n2nc(-c3ccccc3)cc2n1,-16.5,
O=C(Nc1ccc2oc(-c3ccc(O)c(Br)c3)nc2c1)c1cc2ccccc2o1,2.43,
COc1ccc(CCNC(=O)CCCCn2c(=O)c3ccccc3n(Cc3ccccc3C)c2=O)cc1OC,-1.31,
CCOC(=O)c1c(C)oc2nc(C)nc(N(CC(C)C)CC(C)C)c12,-7.08,
COC(=O)c1ccc(NC(=O)c2ccco2)cc1,,15.1 µM (active)
COc1ccc(C2=NC3(CCCCC3)N(CC(=O)Nc3ccc(C(C)C)cc3)C2=O)cc1,3.81,
CC(=O)Oc1ccc2c(c1)C(=O)c1ccccc1C2=O,,8.49 µM (active)
C[C@H](OC(=O)n1ccnc1)[C@@H]1O[C@@]2(C)CCC[C@@H]1O2,-2.13,
